The structures appear in SMILES notation. Inconclusive results are not listed. The source made the active and inactive calls. Unless noted, calls come from the whole dose curve; as a rule, active = well fitted curve in the direction sought with a large enough effect in the repeat runs; inconclusive = weak or mixed curves; inactive = no such curve, though single readings can be large; an effect the other way counts as inactive or inconclusive.

The record followed here is PubChem BioAssay (Tox21).

The nature of test [1]: qHTS assay to identify small molecule antagonists of the estrogen related receptor (ERR) signaling pathway - cell viability counter screen (AID 1224818).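 Note: series mostly up to about 46 µM; viability measured after 17.5 h of compound exposure.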 In a few lines: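 Multiplexed counter screen to separate cytotoxic compounds from true ERR modulators. ERR cells received DMSO-dissolved compounds after a 6 h pre-incubation, were exposed 17.5 h at 37 C, then assayed with CellTiter-Fluor fluorescence.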
On the technique in general: Quantitative high-throughput screening tests each substance at several concentrations.

The nature of test [2]: qHTS assay to identify small molecule antagonists of the estrogen related receptor (ERR) signaling pathway (AID 1224819; note: nearly all actives have a fitted effect of over 50% in size; note: potency is the fitted concentration of half-maximal effect). The procedure, abridged:
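Seed ERR cells 2,000/well; rest 6 h at 37 C/5% CO2; pin compounds in DMSO; incubate 18 h at 37 C; add One-Glo; wait 30 min at room temperature; measure luminescence.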

The nature of test [3]: qHTS assay to identify small molecule agonists of the estrogen related receptor (ERR) signaling pathway (AID 1224820). Note: potency is the fitted concentration of half-maximal effect. The procedure, abridged:
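Cells: ERR line from NTP, 2,000/well. Pre-incubation 6 h, 37 C/5% CO2. Compound (DMSO) pin transfer, 18 h 37 C. One-Glo, 30 min RT, luminescence.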

Test [4] has as its system estrogen-related receptor alpha (ERRalpha) with PGC-1alpha coactivator, human. As to the kind of experiment: qHTS assay to identify small molecule antagonists of the estrogen related receptor signaling pathway with the pleiotropic PPARgamma coactivator (PGC) (AID 1224821; calls by dose curve; note: nearly all actives have a fitted effect of over 50% in size; note: potency is the fitted concentration of half-maximal effect). In a few lines: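 Luminescent read-out (One-Glo, 30 min at room temperature) following 18 h treatment of PGC/ERR cells at 37 C with compounds delivered in DMSO. Cells had settled 6 h at 37 C/5% CO2 before dosing.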

Test [5] can be described thus: qHTS assay to identify small molecule antagonists of the estrogen related receptor signaling pathway with the pleiotropic PPARgamma coactivator (PGC) cell viability counter screen (AID 1224822; note: series mostly up to about 46 µM). In a few lines:
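Cells: PGC/ERR, 2,000/well, 1536-well format. Pre-incubation 6 h, 37 C/5% CO2. Compound exposure 17.5 h, 37 C. Detection: CellTiter-Fluor, 30 min, fluorescence.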

Test [6] is described as follows: qHTS assay to identify small molecule agonists of the estrogen related receptor signaling pathway with the pleiotropic PPARgamma coactivator (PGC) (AID 1224823). Note: potency is the fitted concentration of half-maximal effect. The procedure, abridged:
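Steps: plate PGC/ERR cells at 2,000 cells/well; incubate 6 h, 37 C/5% CO2; pin-transfer compounds (DMSO); incubate 18 h, 37 C; add One-Glo; 30 min RT; read luminescence.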

Test [7] is described as follows: qHTS assay to identify small molecule antagonists of the estrogen related receptor (ERR) signaling pathway from Tox21 library - cell viability counter screen (AID 1224834). Note: nearly all actives have a fitted effect of over 30% in size. The procedure, abridged:
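Fluorescence from CellTiter-Fluor gives the viability read-out, taken 30 min after reagent addition. Before that, ERR cells seeded 6 h earlier were incubated with compounds for 17.5 h at 37 C.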

In test [8] the target is Luciferin 4-monooxygenase (Photinus pyralis) (UniProt P08659). The test is described as follows: qHTS assay to identify small molecule inhibitors of firefly luciferase (AID 1224835). Note: series mostly up to about 120 µM; nearly all actives have a fitted effect of over 25% in size. The procedure, abridged:
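Biochemical qHTS: compounds run as interplate titrations against purified firefly enzyme, with D-luciferin and ATP each at its KM concentration. Light output recorded by CCD imaging.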

A short description of test [9]: qHTS assay to identify small molecule agonists of the constitutive androstane receptor (CAR) signaling pathway - cell viability counter screen (AID 1224836). Note: series mostly up to about 92 µM; nearly all actives have a fitted effect of over 45% in size. The procedure, abridged:
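Fluorescence from CellTiter-Fluor indicates live cells after 23 h exposure. The human hepatoma line expresses hCAR and a CYP2B6-2.2kb reporter. Incubation medium contains 0.75 uM PK11195 (final).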

Test [10] is described as follows: qHTS assay to identify small molecule antagonists of the constitutive androstane receptor (CAR) signaling pathway - cell viability counter screen (AID 1224837). Note: series mostly up to about 92 µM; nearly all actives have a fitted effect of over 45% in size. In a few lines:
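HepG2-CYP2B6-hCAR cells, 2500/well, 4 hr pre-incubation; compound titration, 15 conc.; CITCO 50 nM final; 23 hr, 37 C/5% CO2; CellTiter-Fluor, fluorescence intensity.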

Test [11] deals with Nuclear receptor subfamily 1 group I member 3 (Homo sapiens) (UniProt Q14994). As to the kind of experiment: qHTS assay to identify small molecule antagonists of the constitutive androstane receptor (CAR) signaling pathway (AID 1224838).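 Note: HepG2 cells stably expressing hCAR with CYP2B6 luciferase reporter stimulated by CITCO; nearly all actives have a fitted effect of over 40% in size.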 In a few lines:
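HepG2-CYP2B6-hCAR cells; 4 h pre-incubation; cpd (15 conc) + CITCO 50 nM final; 24 h, 37 C/5% CO2; ONE-Glo, luminescence.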

For test [12] the target is unchanged. The test is described as follows: qHTS assay to identify small molecule agonists of the constitutive androstane receptor (CAR) signaling pathway (AID 1224839).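 Note: HepG2 cells stably carrying human CAR and a CYP2B6 luciferase reporter; series mostly up to about 92 µM; nearly all actives have a fitted effect of over 15% in size.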 In a few lines:
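Stable hCAR/CYP2B6-2.2kb HepG2 line in DMEM with 10% FBS; compounds (15 concentrations) and 0.75 uM PK11195 final, 24 h at 37 C/5% CO2, then ONE-Glo luminescence after 30 min.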

A short description of test [13]: qHTS assay to identify small molecule antagonists of the estrogen related receptor signaling pathway with the pleiotropic PPARgamma coactivator (PGC) from Tox21 10K library - cell viability counter screen (AID 1224840; active = well fitted cell-killing curve with a large enough effect in the repeat runs, not every such curve was filed as active; note: nearly all actives have a fitted effect of over 40% in size). In a few lines: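 PGC/ERR cells, 2,000/well; 6 h pre-incubation 37 C/5% CO2; cpd in DMSO via pin tool; 17.5 h 37 C; CellTiter-Fluor, 30 min; fluorescence.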

The nature of test [14]: qHTS assay to identify small molecule antagonists of the estrogen related receptor signaling pathway with the pleiotropic PPARgamma coactivator (PGC) from Tox21 10K library (AID 1224841; call rule not given here; note: series mostly up to about 92 µM; actives are mostly falling curves and most rising ones were filed inactive; nearly all actives have a fitted effect of over 50% in size). The procedure, abridged: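 PGC/ERR cell line, 2,000 cells/well; 6 h pre-incubation 37 C/5% CO2; compounds (DMSO) pinned in; 18 h, 37 C; One-Glo, 30 min RT; luminescence.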
Test [15] in a line: qHTS assay to identify small molecule agonists of the estrogen related receptor signaling pathway with the pleiotropic PPARgamma coactivator (PGC) from Tox21 10K library (AID 1224842). Note: nearly all actives have a fitted effect of over 15% in size. The procedure, abridged:
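PGC/ERR reporter cell line, 2,000 cells per well, incubated 6 h at 37 C before 23 nL compound in DMSO was added. After 18 h at 37 C, One-Glo luminescence read following 30 min at room temperature.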

Test [16] deals with Thyrotropin receptor (Homo sapiens) (UniProt P16473). The test is described as follows: qHTS assay to identify small molecule agonists of the thyroid stimulating hormone receptor (TSHR) signaling pathway (AID 1224843; calls by dose curve; note: nearly all actives have a fitted effect of over 45% in size; note: potency is the fitted concentration of half-maximal effect). The procedure, abridged:
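TSHR-HEK293 cells in agonist mode, 30 min room-temperature step, then cAMP measured by competitive HTRF (cAMP-d2 with anti-cAMP cryptate) after 1 h at room temperature. Tested at 15 concentrations in triplicate.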

Test [17] in a line: qHTS assay to identify small molecule agonists of the hypoxia (HIF-1) signaling pathway - cell viability counter screen (AID 1224844; calls by dose curve; note: nearly all actives have a fitted effect of over 50% in size). In a few lines: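 ME-180 HRE-bla cells, 2,000/well, 0.5% dialyzed FBS; 5 hr settle, 17 hr compound at 37C/5% CO2; CCF4-AM reporter read first, then CellTiter-Glo luminescence after 30 min RT.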
The nature of test [18]: qHTS assay to identify small molecule agonists of H2AX (AID 1224845; active = well fitted activation curve with a large enough effect in the signal ratio in the repeat runs, not every such curve was filed as active; the % refers to the signal ratio). In a few lines: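 Wild-type CHO-K1 cells, plated overnight, exposed 3hr at 37C to 15 concentrations (0.76% DMSO final). Lysed, then HTRF anti-pH2AX (S139) cryptate and anti-H2AX-d2 antibodies, 24 hr room temperature; 665/620 nm emission read.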
Test [19] in a line: qHTS assay to identify small molecule agonists of the hypoxia (HIF-1) signaling pathway (AID 1224846; active = well fitted activation curve with a large enough effect in the signal ratio in the repeat runs, not every such curve was filed as active; the % refers to the signal ratio). In a few lines: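 Cell line: CellSensor HRE-bla ME-180; 2,000 cells/well; 0.5% dialyzed FBS; 5 h preincubation; DMSO compound pin transfer; 17 h, 37C, 5% CO2; CCF4-AM added; bla FRET signal scored for activation.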

Sequence of Nuclear receptor subfamily 1 group I member 3 (Homo sapiens) (Q14994 whole entry, looked up): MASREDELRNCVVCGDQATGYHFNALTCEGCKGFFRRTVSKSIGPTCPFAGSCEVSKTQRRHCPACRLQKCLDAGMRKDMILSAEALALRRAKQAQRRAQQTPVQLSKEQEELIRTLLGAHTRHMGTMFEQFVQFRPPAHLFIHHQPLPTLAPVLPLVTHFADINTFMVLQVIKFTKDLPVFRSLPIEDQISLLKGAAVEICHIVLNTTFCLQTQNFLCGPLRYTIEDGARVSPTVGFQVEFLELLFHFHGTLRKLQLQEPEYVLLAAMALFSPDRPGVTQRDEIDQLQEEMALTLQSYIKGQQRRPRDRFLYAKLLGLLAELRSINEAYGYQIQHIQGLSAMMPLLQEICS
Sequence of Luciferin 4-monooxygenase (Photinus pyralis) (P08659 whole entry, looked up): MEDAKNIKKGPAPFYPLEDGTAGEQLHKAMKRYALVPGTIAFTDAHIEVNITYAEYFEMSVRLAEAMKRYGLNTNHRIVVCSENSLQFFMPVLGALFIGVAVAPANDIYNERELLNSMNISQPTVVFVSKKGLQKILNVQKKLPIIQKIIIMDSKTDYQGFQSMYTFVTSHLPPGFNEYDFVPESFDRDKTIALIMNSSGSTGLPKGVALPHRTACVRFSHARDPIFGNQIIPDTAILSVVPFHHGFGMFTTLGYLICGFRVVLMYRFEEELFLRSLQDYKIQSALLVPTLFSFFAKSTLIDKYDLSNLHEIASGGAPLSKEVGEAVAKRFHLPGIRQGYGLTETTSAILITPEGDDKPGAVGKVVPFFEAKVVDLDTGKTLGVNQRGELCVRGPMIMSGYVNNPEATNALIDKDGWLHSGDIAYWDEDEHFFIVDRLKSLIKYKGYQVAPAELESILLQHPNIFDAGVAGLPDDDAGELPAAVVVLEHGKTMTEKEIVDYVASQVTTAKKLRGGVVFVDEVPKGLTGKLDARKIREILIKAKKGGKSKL
Sequence of Thyrotropin receptor (Homo sapiens) (P16473 whole entry, looked up): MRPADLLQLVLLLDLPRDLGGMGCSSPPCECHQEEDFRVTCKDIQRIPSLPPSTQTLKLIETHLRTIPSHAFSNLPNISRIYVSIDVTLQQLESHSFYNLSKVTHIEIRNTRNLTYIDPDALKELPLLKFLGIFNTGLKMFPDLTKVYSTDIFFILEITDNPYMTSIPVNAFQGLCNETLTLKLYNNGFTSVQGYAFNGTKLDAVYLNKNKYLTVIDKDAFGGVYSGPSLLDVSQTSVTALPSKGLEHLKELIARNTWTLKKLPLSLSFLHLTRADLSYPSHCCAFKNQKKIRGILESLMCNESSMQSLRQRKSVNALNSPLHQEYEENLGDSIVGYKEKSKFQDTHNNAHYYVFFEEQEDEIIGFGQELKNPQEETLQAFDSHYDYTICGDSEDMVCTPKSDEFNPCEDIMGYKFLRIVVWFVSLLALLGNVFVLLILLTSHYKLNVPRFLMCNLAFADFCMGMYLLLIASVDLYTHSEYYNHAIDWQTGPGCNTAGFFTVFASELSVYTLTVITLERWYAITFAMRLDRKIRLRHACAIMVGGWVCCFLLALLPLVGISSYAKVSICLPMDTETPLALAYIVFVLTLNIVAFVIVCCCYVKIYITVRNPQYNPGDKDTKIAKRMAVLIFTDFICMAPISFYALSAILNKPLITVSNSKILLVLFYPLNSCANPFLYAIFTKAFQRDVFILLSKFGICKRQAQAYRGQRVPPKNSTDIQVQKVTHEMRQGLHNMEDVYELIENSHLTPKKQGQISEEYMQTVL

For the compound `CNC(=O)[C@H]1O[C@@H](n2cnc3c(NCc4ccc(N)cc4)ncnc32)[C@H](O)C1O` (stereo partly drawn), the Potency result in test [1], in test [2], in [3], in test [4], in [5] and in test [6] was “inactive” each time.
`CCN1C(=O)C=CC1=O`: the Potency entry in test [1], in test [2], in [3], in test [4], in test [5] and in test [6] was “inactive” throughout.
Take `O=c1[nH]c2cc(Cl)ccc2c(O)c1-c1ccc(Oc2ccccc2)cc1`: the Potency entry in test [1], in [2], in [3], in test [4], in [5] and in test [6] was “inactive” throughout.
Regarding `Brc1cc2c(cc1[C@H]1Nc3ccccc3[C@H]3C=CC[C@H]31)OCO2`, the Potency result in [1], in test [2], in [3], in [4], in test [5] and in test [6] was “inactive” throughout.
Turning to `O=[N+]([O-])c1ccc(CSc2ncnc3c2ncn3[C@@H]2O[C@H](CO)C(O)[C@H]2O)cc1` (stereo partly drawn), the Potency entry in test [1], in [2], in test [3], in test [4], in test [5] and in [6] was “inactive” throughout.
Take `Cn1ccnc1`: the Potency result in test [1], in [2], in test [3], in [4], in [5] and in [6] was “inactive” throughout. Moreover, the Potency result in [7], in test [8], in test [9], in test [10], in test [11] and in test [12] was “inactive” each time. Besides, the Potency entry in [13], in [14], in test [15], in test [16], in test [17] and in test [18] was “inactive” each time.
On to `CC(N)(C(=O)O)c1ccc(C(=O)O)cc1` (stereo not drawn), for which the Potency result in [1], in test [2], in test [3], in test [4], in [5] and in [6] was “inactive” each time.
Take `c1ccc2occc2c1`: the Potency result in test [1], in test [2], in test [3], in test [4], in test [5] and in [6] was “inactive” each time. Further, the Potency result in test [7], in [8], in [9], in test [11], in test [12] and in test [13] was “inactive” each time. Besides, the Potency entry in test [14], in test [15], in test [17], in test [18] and in test [19] was “inactive” each time. Moreover, in test [16], the Potency is 13.7 µM (active).
With `CC[C@H](C)C(=O)O[C@H]1CCC=C2C=C[C@H](C)[C@H](CC[C@@H]3C[C@@H](O)CC(=O)O3)[C@H]21`, the Potency entry in [1], in [2], in test [4], in test [5] and in [6] was “inactive” each time. Further, in test [3], the Potency is 3.48 µM (active).
With `O=c1onc2cnc3ccccc3n12`, the Potency entry in [1], in test [2], in test [3], in test [4], in test [5] and in [6] was “inactive” in each case.
`O=C(O)CCC(=O)N1CCCC1C(=O)O` (stereo not drawn): the Potency entry in test [1], in test [2], in test [3], in [4], in [5] and in [6] was “inactive” each time.
For the compound `CNCCc1cnc(CCC(c2ccccc2)c2ccccc2)[nH]1`, the Potency entry in test [1], in test [2], in test [3], in test [4] and in test [6] was “inactive” throughout.
Turning to `C=C1C[C@@]23CC[C@H]4[C@@](C)(CCC[C@@]4(C)C(=O)OC4OC(CO)C(O)C(O)C4O)[C@@H]2CC[C@]1(OC1OC(CO)C(O)C(O)C1OC1OC(CO)C(O)C(O)C1O)C3` (stereo partly drawn), the Potency result in [1], in test [2], in [3], in test [4] and in [6] was “inactive” throughout.
Regarding `NCC(O)(CS(=O)(=O)O)c1ccc(Cl)cc1` (stereo not drawn), the Potency result in test [1], in test [2], in [3], in [4], in test [5] and in test [6] was “inactive” in each case.
For `Nc1nc(Cl)nc2c1ncn2[C@@H]1O[C@H](CO)C(O)[C@H]1O` (stereo partly drawn), the Potency entry in test [1], in test [2], in test [3], in test [4] and in [5] was “inactive” each time. Further, in [6], the Potency is 1.23 µM (active).
As for `CCn1c(=O)[nH]c2cc(Cl)c(Cl)cc21`, the Potency entry in test [1], in test [2], in test [3], in test [4], in [5] and in test [6] was “inactive” in each case.
For `O=C1C(SCCO)=C(SCCO)C(=O)c2ccccc21`, the Potency entry in [1], in test [3] and in test [6] was “inactive” in each case. The figures for the Potency in [2] and in test [4] were 9.08 µM (active) and 18.8 µM (active), respectively.
For the compound `NC[C@H]1O[C@@H](n2cnc3c(N)ncnc32)[C@H](O)[C@@H]1O`, the Potency entry in test [1], in test [2], in test [3], in test [4], in test [5] and in [6] was “inactive” throughout.
In the case of `CCCn1c(=O)c(C)cn2nc(N)nc12`, the Potency result in test [1], in [2], in [3], in [4], in test [5] and in test [6] was “inactive” in each case.
For the compound `O[Si](CCCN1CCCCC1)(c1ccc(F)cc1)C1CCCCC1` (stereo not drawn), the Potency entry in test [1], in [2], in [3], in [4] and in test [6] was “inactive” each time.
As for `Cc1ccc2c(c1)C(N1CCN(C)CC1)=Nc1cccnc1N2`, the Potency entry in test [1], in [2], in test [3], in [4], in test [5] and in test [6] was “inactive” each time.
As to `CC(C)(C)c1cc(/C=C(\C#N)C(N)=S)cc(C(C)(C)C)c1O`, the Potency entry in test [1], in [3] and in [6] was “inactive” in each case. In addition, the Potency is 2.46 µM (active) in [2] and 2.11 µM (active) in test [4].
`O=C(O)CCCC[C@@H]1CCSS1`: the Potency result in test [1], in [2], in test [3], in test [4], in test [5] and in test [6] was “inactive” each time.
With `Cn1cc(C(=O)OCC2CCN(CCNS(C)(=O)=O)CC2)c2ccccc21`, the Potency entry in test [1], in [2], in test [3], in [4], in [5] and in test [6] was “inactive” in each case.
